# Bioassay records (PubChem)
# Most compounds without a hit are left out; they make up all but 1.4% or so of the library.
# Bcl-W Bim block – disrupts Bim peptide binding to human Bcl-W; Q92843; bead-based flow cytometry; inhibition, % at 10 µM; actives 0.02% (n = 190,000); AID 952;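 further: 0% = bound tracer without compound and 100% = peptide blocker; higher means less fluorescent Bim peptide bound to Bcl-W beads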
# Bfl-1 Bim block – inhibitors of Bim-Bfl-1 interaction, human; Q16548; Bead-based flow cytometry, Bim-Bfl-1 binding inhibition; inhibition, % at 10 µM; actives 0.12% (n = 190,000); AID 1008;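 further: 0% = wells without compound plus tracer and 100% = blocker peptide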
# Target sequence (Q16548 whole entry, looked up): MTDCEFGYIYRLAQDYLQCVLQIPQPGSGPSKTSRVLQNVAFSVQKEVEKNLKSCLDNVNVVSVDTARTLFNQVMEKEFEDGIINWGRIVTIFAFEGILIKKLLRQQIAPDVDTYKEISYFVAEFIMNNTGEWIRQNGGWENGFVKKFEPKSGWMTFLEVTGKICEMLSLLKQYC
# Bcl-XL Bim block – inhibitors of Bim-Bcl-XL interaction, human; AID 1007; Bim peptide-Bcl-XL binding, bead flow cytometry, fluorescence; actives 0.04% (n = 190,000); Q07817; inhibition, % at 10 µM
# Target sequence (Q07817 whole entry, looked up): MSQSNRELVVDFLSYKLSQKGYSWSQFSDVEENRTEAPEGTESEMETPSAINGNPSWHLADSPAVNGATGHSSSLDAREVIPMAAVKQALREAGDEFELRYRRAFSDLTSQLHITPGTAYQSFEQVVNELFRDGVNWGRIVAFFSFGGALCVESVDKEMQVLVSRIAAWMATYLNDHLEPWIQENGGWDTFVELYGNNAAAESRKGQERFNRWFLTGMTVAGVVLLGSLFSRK
# Bcl-B Bim block – inhibitors of Bim-Bcl-B interaction, human; actives 0.073% (n = 190,000); bead-based flow cytometry, Bim peptide-Bcl-B binding; inhibition, % at 10 µM;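 further: 0% = tracer peptide without compound and 100% = reference inhibitor peptide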
# Wee1 stabilizer – human Wee1 degradation inhibition, primary screen; reporter increase, % at 5 µM; HeLa Luc-Wee1K328M stability, luciferase luminescence; 100% = proteasome inhibitor MG132 effect; actives 1.2% (n = 220,000); P30291; AID 1321;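 active means activation above the mean of all tested compounds plus 3 SD, set per screening run, cut at about 8.8% in these data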;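 further: cells exposed to compound for 20 h before luminescence read; 0% = DMSO alone and 100% = MG132 at 30 µM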
# Bim-Bcl-2 – human Bim-Bcl-2 interaction inhibition; Bead-based flow cytometry, Bim peptide-Bcl-2 binding; inhibition, % at 10 µM; actives 0.06% (n = 190,000); AID 950; in the data active means inhibition above about 40%;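 further: 0% = no compound wells with probe peptide and 100% = reference peptide inhibitor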
# Active calls of the source: *; . = no result shown. Unless noted, no stated cut-off is given here; in the data, active means inhibition above about 40%.
SMILES,Bcl-W Bim block,Bfl-1 Bim block,Bcl-XL Bim block,Bcl-B Bim block,Wee1 stabilizer,Bim-Bcl-2
CN(C)S(=O)(=O)c1cccc(NC(=O)COC(=O)c2cccc(S(=O)(=O)N3CCc4ccccc4C3)c2)c1,-3,-2,-4,-3,11*,-3
N/C(=N\OC(=O)Cc1ccc(Cl)cc1)c1ccncc1,2,-4,-2,-2,8.9*,-4
Cc1cc(C)c2c(NC(N)=S)n[nH]c2n1,-2,-8,-6,-7,0,0
Cc1ccccc1OCCCCc1c(C)n[nH]c1C,3,-10,-4,-9,10*,-12
O=C1C(c2c(O)[nH]c3ccccc23)=Nc2ccccc21,-1,-1,-2,-2,12*,-2
Cc1ccccc1Nc1ccc(S(=O)(=O)N2CCOCC2)cc1[N+](=O)[O-],-1,-1,-4,-4,1,-3
Cc1ccc(-c2cc(-c3ccc4c(c3)OCO4)c(C#N)c(N)n2)o1,7,24,-1,-3,0,5
Cc1cc(C)cc(N(CC(=O)NC2CCCC2)C(=O)C2(C)CC(=O)N=C3C=CC=CN32)c1 (stereo not drawn),-2,-8,-5,-2,11*,-6
CCC1=NNc2cccc3c(OC)ccc1c23,66*,56*,75*,100*,-2,64*
COc1ccc(NC(=O)/C(Cl)=C(/Cl)S(=O)Cc2ccc(Cl)cc2)cn1 (stereo not drawn),3,40*,0,-11,13*,7
Cc1ccc(S(=O)(=O)n2[nH]c(=O)c(CCO)c2C)cc1,-1,-6,-1,-1,9.0*,-3
COC(=O)c1cc2ccsc2n1CC(=O)N1CCCc2ccccc21,-2,-1,-5,-5,20*,-1
CCOC(=O)c1ccc(N2C(=O)CC(C)(CC)CC2=O)cc1,.,.,.,.,-2,.
CN(C)/C=C/C(=O)c1cccc(Cl)c1,-3,-2,-11,-4,0,-4
NCC(=O)Nc1ccc(Cl)cc1C(=O)c1ccc[nH]1,.,.,.,.,-2,.
CC12CCC(C(=O)Nc3ccccc3)(C(Br)C1=O)C2(C)C (stereo not drawn),-3,-2,-6,-4,-1,-1
Fc1ccccc1Oc1nc(-c2ccncc2)nc2ccccc12,.,.,.,.,8.9*,.
COc1ccc(CNC(=O)N[C@H](C(=O)O)C(C)C)cc1OC,.,.,.,.,3,.
COc1ccc(S(=O)(=O)NCCOc2cccc3cccnc23)cc1OC,0,44*,3,65*,3,76*
OC1(c2ccccc2)CN(c2ccccc2)C2=[N+]1CCS2 (stereo not drawn),14,17,13,11,1,11
CN(Cc1cnccn1)Cc1ccccc1OCC(O)CN1CCc2ccccc2C1 (stereo not drawn),-4,-3,-4,-10,-1,-2
O=C(c1ccccc1)N1CCC(c2nc3c(nnn3Cc3ccccc3Cl)c(=O)[nH]2)CC1,4,-17,-4,-10,-1,-6
CC1CCN(C(=O)Cn2cc3c(n2)CCCC3)CC1,-6,-10,-11,-8,-1,-11
CN(C)[C@@H]1C(=O)C(C(=O)NCN2CCCC2)=C(O)[C@@]2(O)C(=O)C3=C(O)c4c(O)cccc4[C@@](C)(O)C3CC12 (stereo partly drawn),21,19,10,43*,-3,37
Cc1cccc(OCc2n[nH]c(=S)n2Cc2ccccc2)c1,0,0,-6,-10,1,-3
SMILES,Bcl-W Bim block,Bfl-1 Bim block,Bcl-XL Bim block,Bcl-B Bim block,Wee1 stabilizer,Bim-Bcl-2
COc1ccc(-c2cn3cccnc3n2)cc1NC(=O)c1cc(OC)c(OC)c(OC)c1,-5,2,0,3,9.7*,0
O=C(c1cc2cc(Br)ccc2s1)N1CCOCC1,1,-4,0,0,-2,-3
CN(c1ncc(C(F)(F)F)cc1Cl)N1C(=O)c2cccc(N)c2C1=O,0,-3,1,-5,10*,-1
CCCCNC(=O)Nc1nc2ccccc2s1,-1,-3,0,-1,7,0
O=c1[nH]c(SCc2nc3ccccc3c(=O)n2-c2ccccc2C(F)(F)F)nc2ccccc12,35,34,41*,16,2,23
O=[N+]([O-])c1ccc(Cl)c(/C=N/N2CCN(Cc3ccccc3)CC2)c1,-6,-3,-5,0,-1,-5
